Assay results from PubChem BioAssay (NCI).
Values joined by “and” are separate entries in the source; they are usually repeats but may differ in a detail not shown here. Equal values may be shown once. Compounds without any hit were thinned out: in the full panel of roughly 79,000, 15% have a hit. Where a structure was tested more than once in an assay, its records may differ in their call. Active and inactive are the calls of the source. Rule as the data show it: active = growth inhibition above about 70%; inactive = the rest.

What was measured:
[1] = NCI Yeast Anticancer Drug Screen. Data for the rad52 strain (AID 147);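 also: 0% = growth of vehicle-treated control cultures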; conditions: S. cerevisiae rad52 mutant growth inhibition, stronger effect = higher value
Method in brief: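 Screen used a yeast mutant impaired in DNA repair. After compound exposure, growth was measured. Values reflect inhibition compared with vehicle-treated cells.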

[2] = NCI Yeast Anticancer Drug Screen. Data for the wt1 strain (AID 149);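 also: 0% = growth of vehicle-treated wt1 cultures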; conditions: S. cerevisiae wt1 strain (SPY 50644) growth inhibition, stronger effect = higher value
Method in brief: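 Readout: yeast growth inhibition, normalised to vehicle controls, in the wt1 strain exposed to test compounds.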

[3] = NCI Yeast Anticancer Drug Screen. Data for the rad50EPP+ strain (AID 151);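 also: 0% = growth of vehicle-treated control cultures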; conditions: S. cerevisiae rad50 mutant strain, stronger effect = higher value
Method in brief: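 Exposing the rad50EPP+ strain to each compound, growth was compared with vehicle-only cultures to give inhibition.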

[4] = NCI Yeast Anticancer Drug Screen. Data for the rad50 strain (AID 155);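 also: 0% = growth of vehicle-only cultures of the same strain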; conditions: S. cerevisiae rad50 strain growth inhibition, stronger effect = higher value
Method in brief: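 Compounds were tested on a yeast strain with an engineered DNA damage repair alteration; the reported value is growth inhibition normalised to vehicle treatment.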

[5] = NCI Yeast Anticancer Drug Screen. Data for the mec2-1 strain (AID 157); conditions: S. cerevisiae mec2-1 strain, stronger effect = higher value
Method in brief: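 Readout is yeast growth inhibition, normalised to vehicle-treated controls, in the mec2-1 strain exposed to compound.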

[6] = NCI Yeast Anticancer Drug Screen. Data for the rad14 strain (AID 159);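 also: 0% = growth of vehicle-treated control cultures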; conditions: S. cerevisiae rad14 strain growth inhibition, stronger effect = higher value
Method in brief: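 Compound-treated yeast with a defined DNA-repair lesion; growth inhibition normalised to vehicle-treated cultures.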

[7] = NCI Yeast Anticancer Drug Screen. Data for the sgs1 mgt1 strain (AID 161);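 also: 0% = growth of cultures given vehicle only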; conditions: S. cerevisiae sgs1 mgt1 strain, stronger effect = higher value
Method in brief: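 Compounds are added to genetically altered yeast, and growth is compared with cultures given vehicle alone to give percent inhibition.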

[8] = NCI Yeast Anticancer Drug Screen. Data for the CLN2oe strain (AID 163);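 also: 0% = growth of vehicle-only control cultures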; conditions: S. cerevisiae CLN2oe strain, stronger effect = higher value
Method in brief: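 Values reflect how much compound exposure reduced yeast growth, referenced to vehicle-exposed cells. Assay organism is a strain with a defined genetic change affecting cell-cycle control.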

[9] = NCI Yeast Anticancer Drug Screen. Data for the cln2 rad14 strain (AID 165);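 also: 0% = growth equal to vehicle treated cultures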; conditions: S. cerevisiae cln2 rad14 strain, stronger effect = higher value
Method in brief: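 Relative to vehicle controls, growth inhibition of compound-treated cln2 rad14 yeast was recorded.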

[10] = NCI Yeast Anticancer Drug Screen. Data for the bub3 strain (AID 167); conditions: S. cerevisiae bub3 mutant strain, stronger effect = higher value
Method in brief: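 Growth of a checkpoint-deficient yeast mutant is measured after compound exposure. Values represent inhibition relative to vehicle.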

[11] = NCI Yeast Anticancer Drug Screen. Data for the wt2 strain (AID 169);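 also: 0% = growth of vehicle-treated yeast cultures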; conditions: S. cerevisiae wt2 strain growth inhibition, stronger effect = higher value
Method in brief: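 Values express reduction in yeast growth under compound treatment, referenced to vehicle-treated cells.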

[12] = NCI Yeast Anticancer Drug Screen. Data for the mlh1 strain (AID 171);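 also: 0% = growth of vehicle-treated control cultures of the same strain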; conditions: S. cerevisiae mlh1 strain growth inhibition, stronger effect = higher value
Method in brief: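 Steps: expose the defined-mutant yeast strain to compound; expose a parallel culture to vehicle; measure growth; express compound effect as inhibition relative to the vehicle culture.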

[13] = NCI Yeast Anticancer Drug Screen. Data for the sgs1 strain (AID 173);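 also: 0% = growth of vehicle-only control cultures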; conditions: S. cerevisiae sgs1 mutant, stronger effect = higher value
Method in brief: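 Treat defined-mutant yeast with compound; measure growth; calculate inhibition relative to vehicle-treated cells.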

[14] = NCI Yeast Anticancer Drug Screen. Data for the mlh1 rad18 strain (AID 175); conditions: S. cerevisiae mlh1 rad18 strain growth inhibition, stronger effect = higher value
Method in brief: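 Test agents were incubated with a yeast strain of defined genotype (DNA damage repair defect). Inhibition of growth was derived by comparison with vehicle-exposed cultures.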

[15] = NCI Yeast Anticancer Drug Screen. Data for the rad18 strain (AID 177); conditions: S. cerevisiae rad18 mutant growth inhibition, stronger effect = higher value
Method in brief: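 A genetically defined yeast mutant impaired in DNA damage repair was treated with test compounds, then its growth was measured against cultures receiving vehicle alone.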

[16] = at 5.0 µM (retest, dose inferred, filed as 0.5)
[17] = at 50.0 µM (retest, dose inferred, filed as 5.0)

What does the source list for `COc1ccc2[nH]cc([C@@H]3C4CCC(C4)[C@H]3NCc3cccc(CN[C@H]4C5CCC(C5)[C@@H]4c4c[nH]c5ccc(OC)cc45)c3)c2c1`?
growth inhibition ([1]; at 1.2 µM): -28% (inactive); growth inhibition ([1]; at 3.7 µM): -23% (inactive); growth inhibition ([1]; at 11.0 µM): -20% (inactive); growth inhibition ([1]; at 33.0 µM): 22% (inactive); growth inhibition ([1]; at 100.0 µM): 98% (active); growth inhibition ([2]; at 1.2 µM): -33% (inactive); growth inhibition ([2]; at 3.7 µM): -43% (inactive); growth inhibition ([2]; at 11.0 µM): -41% (inactive); growth inhibition ([2]; at 33.0 µM): -8% (inactive); growth inhibition ([2]; at 100.0 µM): 93% (active); growth inhibition ([3]; at 1.2 µM): -19% (inactive); growth inhibition ([3]; at 3.7 µM): -14% (inactive); growth inhibition ([3]; at 11.0 µM): -7% (inactive); growth inhibition ([3]; at 33.0 µM): -23% (inactive); growth inhibition ([3]; at 100.0 µM): 63% (inactive); growth inhibition ([4]; at 1.2 µM): -36% (inactive); growth inhibition ([4]; at 3.7 µM): -16% (inactive); growth inhibition [4, 16]: -15% (inactive); growth inhibition ([4]; at 11.0 µM): -27% (inactive); growth inhibition ([4]; at 33.0 µM): 51% (inactive); growth inhibition [4, 17]: 99% (active); growth inhibition ([4]; at 50.0 µM): 98.3% (active) and 55.8% (inactive); growth inhibition ([4]; at 100.0 µM): 97% (active); growth inhibition ([5]; at 1.2 µM): -61% (inactive); growth inhibition ([5]; at 3.7 µM): -59% (inactive); growth inhibition [5, 16]: -2% (inactive); growth inhibition ([5]; at 11.0 µM): -54% (inactive); growth inhibition ([5]; at 33.0 µM): 26% (inactive); growth inhibition [5, 17]: 99% (active); growth inhibition ([5]; at 50.0 µM): 99.2% (active) and 10.9% (inactive); growth inhibition ([5]; at 100.0 µM): 97% (active); growth inhibition ([6]; at 1.2 µM): -30% (inactive); growth inhibition ([6]; at 3.7 µM): -23% (inactive); growth inhibition ([6]; at 11.0 µM): 0% (inactive); growth inhibition ([6]; at 33.0 µM): 89% (active); growth inhibition ([6]; at 100.0 µM): 98% (active); growth inhibition [7, 16]: -7% (inactive); growth inhibition [7, 17]: 88% (active); growth inhibition ([7]; at 50.0 µM): 99.4% (active) and 61% (inactive); growth inhibition ([8]; at 1.2 µM): 36% (inactive); growth inhibition ([8]; at 3.7 µM): 33% (inactive); growth inhibition ([8]; at 11.0 µM): 31% (inactive); growth inhibition ([8]; at 33.0 µM): 63% (inactive); growth inhibition ([8]; at 100.0 µM): 92% (active); growth inhibition [9, 16]: 27% (inactive); growth inhibition [9, 17]: 99% (active); growth inhibition ([9]; at 50.0 µM): 99.2% (active) and 77.3% (active); growth inhibition ([10]; at 1.2 µM): -25% (inactive); growth inhibition ([10]; at 3.7 µM): -32% (inactive); growth inhibition [10, 16]: 7% (inactive); growth inhibition ([10]; at 11.0 µM): -18% (inactive); growth inhibition ([10]; at 33.0 µM): 56% (inactive); growth inhibition [10, 17]: 98% (active); growth inhibition ([10]; at 50.0 µM): 98.8% (active) and 35.2% (inactive); growth inhibition ([10]; at 100.0 µM): 98% (active); growth inhibition ([11]; at 1.2 µM): -41% (inactive); growth inhibition ([11]; at 3.7 µM): -42% (inactive); growth inhibition ([11]; at 11.0 µM): -46% (inactive); growth inhibition ([11]; at 33.0 µM): 20% (inactive); growth inhibition ([11]; at 100.0 µM): 99% (active); growth inhibition ([12]; at 1.2 µM): -68% (inactive); growth inhibition ([12]; at 3.7 µM): -64% (inactive); growth inhibition ([12]; at 11.0 µM): -60% (inactive); growth inhibition ([12]; at 33.0 µM): 61% (inactive); growth inhibition ([12]; at 100.0 µM): 97% (active); growth inhibition ([13]; at 1.2 µM): -38% (inactive); growth inhibition ([13]; at 3.7 µM): -37% (inactive); growth inhibition ([13]; at 11.0 µM): -45% (inactive); growth inhibition ([13]; at 33.0 µM): -5% (inactive); growth inhibition ([13]; at 100.0 µM): 97% (active); growth inhibition [14, 16]: 2% (inactive); growth inhibition [14, 17]: 99% (active); growth inhibition ([14]; at 50.0 µM): 38.5% (inactive); growth inhibition ([15]; at 1.2 µM): -19% (inactive); growth inhibition ([15]; at 3.7 µM): -10% (inactive); growth inhibition ([15]; at 11.0 µM): -31% (inactive); growth inhibition ([15]; at 33.0 µM): 58% (inactive); growth inhibition ([15]; at 100.0 µM): 98% (active)
